# Reference: PubChem BioAssay (Tox21)
# Results filed as inconclusive are left out. A call without a number means that no potency is given here. Values without a mark were called inactive. Active and inactive are the calls of the source. Unless noted, calls come from the whole dose curve; as a rule, active = well fitted curve in the direction sought with a large enough effect in the repeat runs; inconclusive = weak or mixed curves; inactive = no such curve, though single readings can be large; an effect the other way counts as inactive or inconclusive.
# Columns and labels:
# [1] = qHTS assay to identify small molecule antagonists of the estrogen related receptor (ERR) signaling pathway (AID 1224819; note: nearly all actives have a fitted effect of over 50% in size; note: potency is the fitted concentration of half-maximal effect)
# Summary of the method: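 ERR reporter cell line (NTP) plated at 2,000 cells/well, settled 6 h at 37C/5% CO2, then exposed to LOPAC compounds for 18 h at 37C. One-Glo luciferase luminescence read after 30 min at room temperature.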
# [2] = qHTS assay to identify small molecule agonists of the estrogen related receptor (ERR) signaling pathway (AID 1224820)
# Summary of the method: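 Quantitative HTS of the LOPAC library used NTP ERR reporter cells treated 18 h at 37 C. Signal is luminescence after One-Glo addition and a 30 min room-temperature incubation.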
# [3] = tested on: estrogen-related receptor alpha (ERRalpha) with PGC-1alpha coactivator, human; assay: qHTS assay to identify small molecule antagonists of the estrogen related receptor signaling pathway with the pleiotropic PPARgamma coactivator (PGC) (AID 1224821; calls by dose curve; note: nearly all actives have a fitted effect of over 50% in size; note: potency is the fitted concentration of half-maximal effect)
# Summary of the method: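 Quantitative HTS for antagonism: PGC/ERR cells received compounds after 6 h attachment and were incubated 18 h at 37 C, with luminescence (One-Glo) as the endpoint.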
# [4] = qHTS assay to identify small molecule antagonists of the estrogen related receptor signaling pathway with the pleiotropic PPARgamma coactivator (PGC) cell viability counter screen (AID 1224822; note: potency is the fitted concentration of half-maximal effect)
# Summary of the method: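 PGC/ERR cells rested 6 h, then compound-treated 17.5 h at 37 C. CellTiter-Fluor added for 30 min at 37 C, viability measured by fluorescence intensity.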
# [5] = qHTS assay to identify small molecule agonists of the estrogen related receptor signaling pathway with the pleiotropic PPARgamma coactivator (PGC) (AID 1224823); note: potency is the fitted concentration of half-maximal effect
# Summary of the method: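 Cell-based luciferase assay in the NTP-supplied PGC/ERR line, 2,000 cells/well; 18 h compound exposure at 37 C, luminescence after One-Glo.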
# [6] = qHTS assay to identify small molecule antagonists of the estrogen related receptor (ERR) signaling pathway - cell viability counter screen (AID 1224818); note: series mostly up to about 46 µM
# Summary of the method: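 ERR cells, 2,000 per well, compound added after 6 h and incubated 17.5 h at 37 C. Viability read by CellTiter-Fluor fluorescence after a further 30 min at 37 C.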
# [7] = qHTS assay to identify small molecule antagonists of the estrogen related receptor (ERR) signaling pathway from Tox21 library - cell viability counter screen (AID 1224834); note: nearly all actives have a fitted effect of over 30% in size
# Summary of the method: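 ERR reporter cells, 2,000 per well, rested 6 h, then exposed to compound in DMSO for 17.5 hours at 37 C. Viability read as fluorescence after 30 min with CellTiter-Fluor.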
# [8] = target: Luciferin 4-monooxygenase (Photinus pyralis) (UniProt P08659); assay: qHTS assay to identify small molecule inhibitors of firefly luciferase (AID 1224835); note: series mostly up to about 120 µM; nearly all actives have a fitted effect of over 25% in size
# Summary of the method: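 Biochemical qHTS: compounds run as interplate titrations against purified firefly enzyme, with D-luciferin and ATP each at its KM concentration. Light output recorded by CCD imaging.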
# [9] = qHTS assay to identify small molecule agonists of the constitutive androstane receptor (CAR) signaling pathway - cell viability counter screen (AID 1224836); note: series mostly up to about 92 µM; nearly all actives have a fitted effect of over 45% in size
# Summary of the method: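 Using CellTiter-Fluor, viability of HepG2 cells harbouring hCAR and CYP2B6-2.2kb was measured following 23 h incubation with a 15-concentration compound series plus PK11195 (0.75 uM final).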
# [10] = qHTS assay to identify small molecule antagonists of the constitutive androstane receptor (CAR) signaling pathway - cell viability counter screen (AID 1224837); note: series mostly up to about 92 µM; nearly all actives have a fitted effect of over 45% in size
# Summary of the method: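 HepG2 cells stably carrying hCAR and CYP2B6-2.2kb reporter, stimulated with 50 nM CITCO and compounds at 15 concentrations for 23 h at 37 C. Viability measured by CellTiter-Fluor fluorescence.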
# [11] = qHTS assay to identify small molecule antagonists of the estrogen related receptor signaling pathway with the pleiotropic PPARgamma coactivator (PGC) from Tox21 10K library - cell viability counter screen (AID 1224840; active = well fitted cell-killing curve with a large enough effect in the repeat runs, not every such curve was filed as active; note: nearly all actives have a fitted effect of over 40% in size)
# Summary of the method: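 PGC/ERR cells (2,000/well) plated 6 h, then compound-treated for 17.5 h at 37 C. Viability measured by CellTiter-Fluor fluorescence after 30 min at 37 C, multiplexed with the pathway assay.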
# [12] = target: Thyrotropin receptor (Homo sapiens) (UniProt P16473); assay: qHTS assay to identify small molecule agonists of the thyroid stimulating hormone receptor (TSHR) signaling pathway (AID 1224843; calls by dose curve; note: nearly all actives have a fitted effect of over 45% in size)
# Summary of the method: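 Steps: seed 800 TSHR-HEK293 cells per well; add test compound and hold 30 min at ambient temperature; dispense cAMP-d2 then anti-cAMP cryptate; incubate 1 h at ambient; measure fluorescence intensity.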
# [13] = qHTS assay to identify small molecule agonists of the hypoxia (HIF-1) signaling pathway - cell viability counter screen (AID 1224844; calls by dose curve; note: nearly all actives have a fitted effect of over 50% in size)
# Summary of the method: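 HRE-bla ME-180 cells, 2,000/well in 0.5% dialyzed FBS medium, treated 17 h at 37C with compounds. Viability read in the same wells as the bla reporter, by CellTiter-Glo luminescence after 30 min at room temperature.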
# [14] = qHTS assay to identify small molecule agonists of H2AX (AID 1224845; active = well fitted activation curve with a large enough effect in the signal ratio in the repeat runs, not every such curve was filed as active; the % refers to the signal ratio)
# Summary of the method: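 Wild-type CHO-K1 cells, plated overnight, exposed 3hr at 37C to 15 concentrations (0.76% DMSO final). Lysed, then HTRF anti-pH2AX (S139) cryptate and anti-H2AX-d2 antibodies, 24 hr room temperature; 665/620 nm emission read.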
# [15] = qHTS assay to identify small molecule agonists of H2AX - cell viability counter screen (AID 1224847; calls by dose curve; note: top concentration of the series differs between compounds; nearly all actives have a fitted effect of over 30% in size)
# Summary of the method: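 Quantitative HTS viability measurement: CHO-K1 wild-type cells in serum (10% FBS) medium, short 3 hr drug exposure at 37C with 0.76% DMSO, CellTiter-Glo luminescent detection.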
# Chain of Luciferin 4-monooxygenase (Photinus pyralis) (P08659 whole entry, looked up): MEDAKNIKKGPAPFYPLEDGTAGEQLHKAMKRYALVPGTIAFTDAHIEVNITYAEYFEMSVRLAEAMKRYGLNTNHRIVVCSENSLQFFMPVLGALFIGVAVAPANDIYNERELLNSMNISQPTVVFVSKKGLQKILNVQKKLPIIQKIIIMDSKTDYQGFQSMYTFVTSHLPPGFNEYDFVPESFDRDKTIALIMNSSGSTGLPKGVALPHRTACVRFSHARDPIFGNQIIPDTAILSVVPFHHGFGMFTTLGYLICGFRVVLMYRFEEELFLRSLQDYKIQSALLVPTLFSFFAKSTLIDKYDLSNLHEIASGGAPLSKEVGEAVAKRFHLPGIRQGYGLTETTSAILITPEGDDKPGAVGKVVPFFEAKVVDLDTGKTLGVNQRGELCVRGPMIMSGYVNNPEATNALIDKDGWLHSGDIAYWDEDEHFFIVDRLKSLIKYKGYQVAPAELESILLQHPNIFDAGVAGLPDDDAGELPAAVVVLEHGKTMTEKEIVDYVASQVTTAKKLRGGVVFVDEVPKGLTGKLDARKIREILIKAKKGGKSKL
# Chain of Thyrotropin receptor (Homo sapiens) (P16473 whole entry, looked up): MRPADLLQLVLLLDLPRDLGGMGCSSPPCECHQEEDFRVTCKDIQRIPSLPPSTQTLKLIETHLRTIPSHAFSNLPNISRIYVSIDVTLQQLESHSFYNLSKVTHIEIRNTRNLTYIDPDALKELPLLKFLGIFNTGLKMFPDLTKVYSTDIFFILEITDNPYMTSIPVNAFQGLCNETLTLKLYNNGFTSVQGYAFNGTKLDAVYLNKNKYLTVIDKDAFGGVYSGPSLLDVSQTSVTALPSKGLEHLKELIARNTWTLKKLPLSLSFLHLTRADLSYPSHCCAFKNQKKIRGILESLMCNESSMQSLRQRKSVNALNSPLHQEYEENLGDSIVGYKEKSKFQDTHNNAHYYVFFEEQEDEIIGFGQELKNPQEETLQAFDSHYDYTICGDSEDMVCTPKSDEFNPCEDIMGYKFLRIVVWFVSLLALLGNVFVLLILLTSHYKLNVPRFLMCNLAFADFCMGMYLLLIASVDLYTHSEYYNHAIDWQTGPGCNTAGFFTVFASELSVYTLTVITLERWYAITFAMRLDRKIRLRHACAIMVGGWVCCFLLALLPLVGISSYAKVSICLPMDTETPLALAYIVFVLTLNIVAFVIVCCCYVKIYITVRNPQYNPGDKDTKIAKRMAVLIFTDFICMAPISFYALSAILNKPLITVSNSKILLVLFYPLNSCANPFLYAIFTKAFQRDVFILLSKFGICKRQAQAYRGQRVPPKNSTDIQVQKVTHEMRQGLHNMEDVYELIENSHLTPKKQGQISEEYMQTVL
smiles,measurement,setting,value
Cc1cccc(-c2[nH]c(C(C)(C)C)nc2-c2ccc3nccnc3c2)n1,Potency,[1],10.2 µM (active)
same,Potency,[2],inactive
same,Potency,[3],6.94 µM (active)
same,Potency,[4],8.1 µM (active)
same,Potency,[5],inactive
Cn1c(=O)[nH]c2ncn(C)c2c1=O,Potency,[6],inactive
same,Potency,[4],inactive
same,Potency,[7],inactive
same,Potency,[8],inactive
same,Potency,[9],inactive
same,Potency,[10],inactive
same,Potency,[11],inactive
same,Potency,[12],inactive
same,Potency,[13],inactive
same,Potency,[14],inactive
same,Potency,[15],inactive
COC(=O)C(C)(N)Cc1ccc(O)cc1 (stereo not given),Potency,[1],inactive
same,Potency,[2],inactive
same,Potency,[3],inactive
same,Potency,[4],inactive
same,Potency,[5],inactive
O=c1cc(-c2ccccc2)[nH]c2nc(Cl)ccc12,Potency,[1],inactive
same,Potency,[2],inactive
same,Potency,[3],inactive
same,Potency,[4],inactive
same,Potency,[5],inactive
CCNC(=O)[C@H]1O[C@@H](n2cnc3c(N)nc(NCCc4ccc(CCC(=O)O)cc4)nc32)[C@H](O)C1O (stereo not given in full),Potency,[1],inactive
same,Potency,[2],inactive
same,Potency,[3],inactive
same,Potency,[4],inactive
same,Potency,[5],1.28 µM (active)
Cc1cc2c(cc1Cl)N(C(=O)Nc1ccnc3ccccc13)CC2,Potency,[1],inactive
same,Potency,[2],inactive
same,Potency,[3],inactive
same,Potency,[4],inactive
same,Potency,[5],inactive
Nc1ncnc2c1c(-c1ccc(Oc3ccccc3)cc1)cn2C1CCCC1,Potency,[1],11.9 µM (active)
same,Potency,[2],inactive
same,Potency,[5],inactive
COc1cccc(C(=O)NCCN2CCN(c3ccc(Cl)cc3)CC2)c1,Potency,[1],17.4 µM (active)
same,Potency,[2],inactive
same,Potency,[4],inactive
same,Potency,[5],inactive
CN[C@H](CC(C)C)C(=O)N[C@H]1C(=O)N[C@@H](CC(N)=O)C(=O)N[C@H]2C(=O)N[C@H]3C(=O)N[C@H](C(=O)N[C@H](C(=O)O)c4cc(O)cc(O)c4-c4cc3ccc4O)[C@H](O)c3ccc(c(Cl)c3)Oc3cc2cc(c3O[C@@H]2O[C@H](CO)[C@@H](O)[C@H](O)[C@H]2O[C@H]2C[C@](C)(N)[C@H](O)[C@H](C)O2)Oc2ccc(cc2Cl)[C@H]1O,Potency,[1],inactive
same,Potency,[3],inactive
same,Potency,[4],inactive
CCN(c1nc(N)c(C(=O)N=C(N)N)nc1Cl)C(C)C,Potency,[1],9.81 µM (active)
same,Potency,[2],inactive
same,Potency,[5],inactive
O=C(O)C1=CC(=C(c2ccc(O)c(C(=O)O)c2)c2ccc(O)c(C(=O)O)c2)C=CC1=O,Potency,[1],inactive
same,Potency,[2],inactive
same,Potency,[4],inactive
same,Potency,[5],inactive
Nc1ncnc2c1ncn2C1CCCC1,Potency,[1],inactive
same,Potency,[2],inactive
same,Potency,[3],inactive
same,Potency,[5],inactive
CCCCOC(=O)NS(=O)(=O)c1sc(CC(C)C)cc1-c1ccc(Cn2c(CC)nc3c(C)cc(C)nc32)cc1,Potency,[1],11.9 µM (active)
same,Potency,[2],inactive
same,Potency,[5],inactive
